# PubChem BioAssay AID624453 (National Center for Advancing Translational Sciences (NCATS), 2012)
# The source made the active and inactive calls. The call rests on the fitted dose curve; in most records, active means well fitted curve in the direction sought with a large enough effect; inactive means no such curve, though single readings can be large or run the other way.
# Target: D(2) dopamine receptor (Homo sapiens) (UniProt P14416)
# Assay: HTS Assay for Allosteric Antagonists of the Human D2 Dopamine Receptor: Hit Validation in primary assay
# Details: HEK293 TREx D2, calcium flux, dopamine EC80 antagonism; series mostly up to 41.8 µM; activity change, negative = inhibition: at the top concentration
# Source text: Dopamine receptors (DARs) are involved in the etiology and/or therapy of a number of neuropsychiatric and endocrine disorders. For instance, all receptor-based antiparkinsonian drugs work via stimulating the D2 DAR subtype whereas all FDA-approved antipsychotic agents are antagonists of this receptor. […] There are three different types of allosteric modulators that we are seeking, two of which will stimulate or augment receptor signaling, allosteric agonists and potentiators, while the third, allosteric antagonists, will attenuate receptor signaling. The present primary screening assay measures compound antagonism after an EC80 addition of dopamine by tracking calcium flux in a […], inducible Hek293 Trex D2 cell line. NIH Chemical Genomics Center [NCGC] NIH Molecular Libraries Probe Centers Network [MLPCN] MLPCN Grant: NS064831 Assay Submitter (PI): David Sibley
# Freshly passaged cells are plated in 1536 well black, clear bottom plates at a density of 4000 cells/well in 3 ul of complete media containing 1x tetracycline inducer. After an overnight incubation at 30 C in 5% CO2, cells are loaded with 2 ul of the no wash Calcium Assay Kit (ABD Bioquest) and incubated at room temperature for 30 to 90 minutes before it's read.
# Sequence of D(2) dopamine receptor (Homo sapiens) (P14416 whole entry, looked up): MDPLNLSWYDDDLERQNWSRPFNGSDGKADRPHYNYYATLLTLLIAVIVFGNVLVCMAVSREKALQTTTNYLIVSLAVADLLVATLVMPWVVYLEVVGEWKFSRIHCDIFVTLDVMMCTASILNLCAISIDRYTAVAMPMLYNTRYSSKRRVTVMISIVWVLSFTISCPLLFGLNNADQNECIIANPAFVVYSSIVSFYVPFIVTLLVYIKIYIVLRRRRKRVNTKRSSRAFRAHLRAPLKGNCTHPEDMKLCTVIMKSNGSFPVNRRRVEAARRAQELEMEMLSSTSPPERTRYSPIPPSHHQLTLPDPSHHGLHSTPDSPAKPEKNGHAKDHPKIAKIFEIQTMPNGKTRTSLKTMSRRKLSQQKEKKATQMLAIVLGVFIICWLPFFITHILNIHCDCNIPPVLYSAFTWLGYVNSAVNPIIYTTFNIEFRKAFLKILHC
row,SMILES,"activity change, negative = inhibition"
1,CC(N)C(O)c1ccc(O)c(O)c1 (stereo not given),97.2% (inactive)
2,CN1C2CC(OC(=O)C(CO)c3ccccc3)CC1C(O)C2 (stereo not given),2.83% (inactive)
3,CCN1C[C@@]2(C)CC[C@@H](OC)[C@@]34C2C(O)[C@@]2(OCO[C@]25CC(OC)C2C[C@@]3(O)C5C2O)C14 (stereo not given in full),16.4% (inactive)
4,CC1C(=O)OC2O[C@]3(C)CC[C@H]4C(C)CCC1[C@]24OO3 (stereo not given in full),21.1% (inactive)
5,NNCc1ccccc1,20.8% (inactive)
